High-throughput results (PubChem BioAssay)
HCMV inh = blocks human cytomegalovirus replication; activity change, negative = inhibition, % at 57.5 µM; AID 1259415; actives 4.5% (n = 410,000); HFF cells, HCMV-luciferase reporter, 72 h; stronger effect = lower value; in the data active = activity change below about -60%; inconclusive = no clear call, values can overlap the other calls; inactive = above about -39%
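Cell-based, HFFs, 1000 cells/well, 16 h 37C; cpds in DMSO + HCMV-luc, MOI 1 PFU/cell; 72 h 37C; OneGlo luminescence after 5 min RT; norm. to buffer vs Salinomycin 10uM.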
Shiga inhibitor = inhibitors of Shiga toxin in Vero cells; actives 9.2% (n = 290,000); Vero cells, Shiga toxin protein synthesis inhibition reporter; inhibition, % at 38.7 µM; AID 2315; in the data active = inhibition mostly above about 28%, no sharp cut-off; inactive = mostly below about 43%
Pf growth 48h = inhibits P. falciparum growth in the first generation, 48 h; P. falciparum luciferase growth in erythrocytes, 48 h; Potency, µM (titrated, usually from 28.7 µM), actives largely listed as inhibitors; actives 5.9% (n = 310,000)
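Firefly luciferase activity from engineered P. falciparum reports growth; inhibitors lower the luminescent signal. Cultures contained 2% hematocrit erythrocytes at 0.1% final parasitemia.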
Cycloheximide cs = counter-screen hit for Shiga toxin inhibitors, cycloheximide; actives 12% (n = 300,000); max response, %; AID 2314; cell reporter, cycloheximide protein synthesis inhibition counterscreen; in the data active = max response mostly above about 13%, no sharp cut-off; inactive = mostly below about 14%; also: read at 38.3 µM for the half of the compounds with a filed dose
Pf growth 96h = P. falciparum growth inhibition at 96 hours. AID 504834. Potency, µM (doses to about 28.7 µM), actives largely listed as inhibitors. P. falciparum luciferase reporter growth, 96 h. actives 6.9% (n = 320,000)
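Two-generation exposure (96 h) targets delayed-death phenotype. Reporter parasites carrying integrated firefly luciferase, in red cells at 2% hematocrit and 0.05% parasitemia final, kept at 37 C, 5% CO2; luminescence loss indicates inhibition.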
HCV inhibitor = blocks hepatitis C virus | Huh7.5.1 HCVcc-Cre infection, luciferase reporter, 44 h | Potency, µM (titrated, usually from 41.8 µM), most hits filed as inhibitors | actives 3.4% (n = 340,000) | AID 651820
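1,000 cells/well; 4 h culture; + compound; + HCVcc-Cre (~0.5 moi); 44 h; luciferase substrate, RT 15 min; read 15 sec.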
Each line names hits and unclear results; the compound was inactive in the other large screens; ! = not confirmed by another sample. This is a sample that favours compounds with a hit; in the whole collection about 21% have one here. Unless noted, calls follow the shape of the dose curve; as a rule, active = well fitted inhibition curve with a large enough effect; inconclusive = small, poorly fitted or top-dose-only effect, or another doubt; inactive = no such curve, though single readings can be large or run the other way.

C=CCn1c(SCc2ccc(C#N)cc2)nnc1-c1cccc(OC)c1	HCMV inh -64.2, Pf growth 48h inconclusive
Cc1cc(NC(=S)Nc2cccc3ccccc23)n[nH]1	Shiga inhibitor 70, Cycloheximide cs 28, Pf growth 96h inconclusive
CCOC(=O)c1c(C)n(-c2ccccc2)c2ccc(OC(=O)c3cccc(Cl)c3)cc12	none (no result: Shiga inhibitor, Pf growth 48h, Cycloheximide cs, Pf growth 96h, HCV inhibitor)
CCOc1cc(C(C(=O)NCC2CCCO2)N(C(=O)Cn2nnc3ccccc32)c2ccc(OC)c(OC)c2)ccc1O (centres undefined)	Pf growth 96h inconclusive
CCc1cc(C(=O)NNC(=S)Nc2ccccc2C)cs1	Shiga inhibitor 96, Cycloheximide cs 38
O=C1/C(=C/c2ccc([N+](=O)[O-])cc2)C=C(c2ccccc2)N1c1ccc(O)cc1	HCMV inh -83, Pf growth 48h inconclusive, HCV inhibitor inconclusive (no result: Pf growth 96h)
Cn1c2ccccc2c(=O)c2c(=O)n(C3CCCCCC3)c(C3CCCCC3)nc21	Pf growth 48h 8.28µM, Pf growth 96h 10.4µM
COc1ccc(CN2CCN(S(=O)(=O)c3ccc(NC(C)=O)cc3)CC2)c(OC)c1OC	HCMV inh -97.5!, Pf growth 48h inconclusive, Pf growth 96h 13.1µM
Cc1cc(C)n2nc(SC(C)C(=O)N(C)C3CCCCC3)nc2n1 (centres undefined)	none (no result: Shiga inhibitor, Pf growth 48h, Cycloheximide cs, Pf growth 96h)
Cc1ccc(-c2nnc(Nc3cccc(Br)c3)c3ccccc23)cc1S(=O)(=O)N1CCCCC1	none (no result: Shiga inhibitor, Pf growth 48h, Cycloheximide cs, Pf growth 96h, HCV inhibitor)
CCCCn1nc(C(=O)Nc2cc(S(=O)(=O)N(C)C)ccc2C)c2ccccc2c1=O	none
COc1ccc(OC)c2sc(NC(=O)C(C)C)nc12	HCV inhibitor 7.9µM
CCOC(=O)CN1C(=O)S/C(=C/c2ccc(N3CCCCC3)o2)C1=O	none
Cc1ccc([C@H]2N[C@]3(CCCN(Cc4cccn4C)C3=O)[C@H]3C(=O)N(C)C(=O)[C@@H]23)cc1	none (no result: Shiga inhibitor, Pf growth 48h, Cycloheximide cs, Pf growth 96h, HCV inhibitor)
CN(C)C(=O)COC(=O)c1ccccc1Nc1ccc(SC(F)F)cc1	HCMV inh -66.9, Cycloheximide cs 31.5, HCV inhibitor inconclusive
CCn1c(CNC(=O)c2ccc(OC)cc2)nnc1SCC(=O)Nc1ccc(F)cc1	none (no result: Shiga inhibitor, Pf growth 48h, Cycloheximide cs, Pf growth 96h, HCV inhibitor)
Cc1ccccc1C(=O)NC(=S)Nc1ncccn1	Cycloheximide cs 18.4, Pf growth 96h inconclusive
Nc1nc(NC(=O)c2cccs2)nn1-c1ccccc1	Cycloheximide cs 30
Cc1ccc(S(=O)(=O)N2CCC(C(=O)NCCN3CCCCCC3)CC2)cc1	Pf growth 48h 12µM, HCV inhibitor inconclusive
Cc1cc(C)cc(-n2ccnc2SCC(=O)Nc2cccc3ccccc23)c1	none (no result: Shiga inhibitor, Pf growth 48h, Cycloheximide cs, Pf growth 96h, HCV inhibitor)
CCC(C(=O)NCCCc1ccccc1)n1nc(C)c2c(C)n(-c3ccccc3)nc2c1=O (centres undefined)	HCMV inh -67, HCV inhibitor inconclusive
COCCCNC(=O)C1CCC(Cn2c(=O)c3sccc3n(C)c2=O)CC1 (centres undefined)	none (no result: Shiga inhibitor, Pf growth 48h, Cycloheximide cs, Pf growth 96h, HCV inhibitor)
Nc1ccc(/C=C/c2ccc(N)cc2S(=O)(=O)O)c(S(=O)(=O)O)c1	none (no result: HCMV inh, Shiga inhibitor, Cycloheximide cs, HCV inhibitor)
COc1cc(CN(C)Cc2cc(=O)oc3cc(C)c(Cl)cc23)ccc1OC(F)F	Shiga inhibitor 50, Pf growth 48h inconclusive, Pf growth 96h inconclusive, HCV inhibitor 10µM
CC(=O)Oc1ccc(C(=O)NCCc2ccccc2)cc1	Cycloheximide cs 15
CCOC(=O)C1CCN(C(=O)c2cccc(S(=O)(=O)N3CCCc4ccccc43)c2)CC1	none (no result: Shiga inhibitor, Pf growth 48h, Cycloheximide cs, Pf growth 96h)
Cc1ccc(Cl)cc1N1CCN(S(=O)(=O)c2ccc3c(c2)NC(=O)C(C)C(=O)N3)CC1 (centres undefined)	Pf growth 96h inconclusive
CC(CC(=O)c1cccs1)CC(=O)c1cccs1	Shiga inhibitor active, Cycloheximide cs 55.8
Cc1nc(CN2CCN(C(=O)NC3(c4ccccc4)CC3)CC2)cs1	HCMV inh -77.0
CC1CC(C)CN(CCCNC(=O)c2cc3c(s2)-c2ccccc2OC3)C1 (centres undefined)	HCMV inh inconclusive, Pf growth 48h 2.9µM, HCV inhibitor 8.9µM
Cc1ccc2c(c1)-c1onc(C(=O)N3CCN(c4cc(Cl)ccc4C)CC3)c1CO2	none (no result: Shiga inhibitor, Pf growth 48h, Cycloheximide cs, Pf growth 96h, HCV inhibitor)
CC(C)OCCCN1C(=O)c2[nH]nc(-c3ccccc3O)c2C1c1cccc(Cl)c1 (centres undefined)	Pf growth 48h 4.15µM, HCV inhibitor inconclusive
CS(=O)(=O)c1ccccc1C(=O)Nc1ccc(S(=O)(=O)N2CCCC2)cc1	none (no result: Shiga inhibitor, Pf growth 48h, Cycloheximide cs, Pf growth 96h)
O=C(CSc1nnc2ccccn12)NNC(=O)c1ccc(F)cc1	none
